Measurements taken from PubChem BioAssay (NCI).
The panel holds about 83,000 compounds, 20% with a hit somewhere; the sample as a whole holds those more often.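 Assay: single dose, 48 h. Readout: percent growth (0 = no net growth; negative = cell death). Active: <10.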 The source made the active and inactive calls.

Test system: NCI-H322M lung
Experiment: NCI-60 one-dose screen, 48 h (100 = growth as untreated, 0 = no growth, -100 = all killed)
Details: 10 µM unless noted
Method: Growth inhibition of the NCI-H322M human Non-Small Cell Lung tumor cell line is measured as a screen for anti-cancer activity. Cells are grown in 96 well plates and exposed to the test compound for 48 hours. Compounds are tested at a single concentration, which is 10^-5 M for most compounds. The reported endpoint is percent growth (GI% or GIPRCNT), where numbers from 0 - 100% represent growth inhibition, and numbers from -100% - 0 represent cell death. For example, a value of 40 represents 60% growth inhibition. A value of 0 means no net growth occurred over the course of the experiment. A value of -40 indicates 40% of cells at the beginning of the experiment died by the end of the experiment. A value of -100 means all cells are dead at the end of the experiment.
NCI-60 Human Tumor Cell Lines Screen was performed using the standard one-dose NCI protocol, which is described in more detail at https://dtp.cancer.gov/discovery_development/nci-60/default.htm.
Compounds with GIPRCNT values below 10 were considered active. Activity score was based on GIPRCNT using the following formula: […]
Score is 0 for GIPRCNT values of 100 or above, 50 for GIPRCNT values of 0, and 100 for GIPRCNT values of -100.

Structure (SMILES)	growth
COc1c2ccccc2c(OC)c2[nH]c(=O)ccc12	22.2% (inactive)
COc1cc(-c2c3c(nc4c2c(C)nn4-c2ccccc2)-c2ccccc2C(=O)C3=O)cc(OC)c1OC	104% (inactive)
O=C(Cn1cc(CN2C(=O)c3ccccc3S2(=O)=O)nn1)Nc1ccc([N+](=O)[O-])cc1Cl	94.5% (inactive)
C=CC[N+]1(CCO)CCN=C1CCCCCCCCCCCCC (stereo not given)	73.9% (inactive)
COc1cccc(NC(=O)c2sc3nc4c(cc3c2N)CN(Cc2ccccc2)CC4)c1	74% (inactive)
CCCCCCCCCCCCCCCCCCNC(=O)[C@H]1CSC(c2ccc(OC)c(F)c2)N1 (stereo not given in full)	38.4% (inactive)
CCOC(=O)CC(C)=N	121% (inactive)
COc1ccc(/C=C2\CN(C(=O)CCN3CCC(=NO)CC3)C/C(=C\c3ccc(OC)cc3)C2=O)cc1	17.8% (inactive)
O=S(=O)(Nc1ccc(Cl)cc1Cl)c1ccc(-c2cnc(C3CC3)o2)cc1	36.5% (inactive)
CCN(CC)CCCNc1cccc2c(SCc3ccccc3)ccnc12	41.6% (inactive)
C=C1CCC2C3(C)COC(c4ccc(SC)cc4)OC3CCC2(C)C1C/C=C1/C(=O)OCC1O (stereo not given)	102% (inactive)
Fc1ccc(Cc2ccc(F)cc2)cc1	105% (inactive)
COc1ccc2nc3cc(Cl)ccc3c(N3CCN(c4nccc(Nc5ccc(Cl)cc5)n4)CC3)c2c1	97.5% (inactive)
CCCCCCCCCCCCS(=O)CC(C)O (stereo not given)	119% (inactive)
Cc1cc(Nc2nc(N3CCOCC3)nc3ccccc23)n[nH]1	65.8% (inactive)
CS(=O)(=O)c1c(Nc2ccccc2)n[nH]c1N	103% (inactive)
CNc1nc(C)c(-c2nc(Nc3cccc(S(N)(=O)=O)c3)ncc2F)s1	3.99% (active)
CCOC(=O)c1c2c(n3ccc(NC(=O)CCN4CCCCC4)cc13)C(=O)c1ncccc1C2=O	-77.4% (active)
C=C1CCC2C3(C)COC(c4ccc(OC)cc4Br)OC3CCC2(C)C1/C=C/C1=CCOC1=O (stereo not given)	97.6% (inactive)
CCOC(=O)c1cnc2ccc(OC)cc2c1Nc1cccc(S(=O)(=O)NC)c1	99.8% (inactive)

Structure (SMILES)	growth
COc1cccc(/C=C2/C(=O)N(Cc3ccco3)SC2=S)c1OC	98.7% (inactive)
O=C(C[C@@H](C(=O)NCc1cccc(C(F)(F)F)c1)N1C(=O)[C@@H](N2C(=O)OC[C@@H]2c2ccccc2)[C@H]1/C=C/c1ccccc1)NC1CCN(Cc2ccccc2)CC1	73.1% (inactive)
COc1cc(NCCCCCN=C(N)NC(N)=NC(C)C)c2ncccc2c1	50.7% (inactive)
CSc1ccc(N=C=C(c2ccccc2)c2ccccc2)cc1	107% (inactive)
O=C(Nc1ccc(CN2CCOCC2)cc1)c1[nH]ncc1Nc1ncnc2sccc12	6.2% (active)
C#Cc1nc2ccccc2c(=O)[nH]1	29.5% (inactive)
Nc1c(C(=O)Nc2cccc3c2OCCO3)sc2nc3c(cc12)CN(Cc1ccccc1)CC3	94.3% (inactive)
CCOC(=O)c1c2c(n3ccc(NC(=O)CCN4CCOCC4)cc13)C(=O)c1ncccc1C2=O	14.3% (inactive)
CN1CCN(Cc2ccc(NC(=O)c3[nH]ncc3Nc3ccnc4ccsc34)cc2)CC1	20% (inactive)
Cc1cc(N/N=C/c2nc(-c3ccc(Cl)cc3)oc2C)c2cc(Cl)ccc2n1	79.1% (inactive)
COc1cc(C#N)cc(OC)c1OCCN(CCOc1c(OC)cc(C#N)cc1OC)S(=O)(=O)c1ccc(C)cc1	91.6% (inactive)
O=S(=O)(NCCCNc1cc(-c2cn(-c3ccccc3)nc2-c2cccc(O)c2)ccn1)c1ccccc1	60.4% (inactive)
OCCNCCNc1c2ccccc2nc2ccccc12	52.7% (inactive)
COc1ccc2nc3cc(Cl)ccc3c(NCCNCC(O)CO)c2c1 (stereo not given)	20.6% (inactive)
Clc1ccc(-c2nnc(COc3ccccc3Cl)o2)cc1	76.9% (inactive)
C/C=C/C(N)=O	93.4% (inactive)
COc1ccc2nc3cc(Cl)ccc3c(N3CCN(c4ccnc(N5CCOCC5)n4)CC3)c2c1	94.4% (inactive)
CC[C@H](Nc1ncnc(N)c1C(N)=O)c1nc2cccc(NCc3ccc(C(=O)NO)cc3)c2c(=O)n1-c1ccccc1	86.9% (inactive)
O=[N+]([O-])c1c(F)cccc1Nc1cccc(F)c1	108% (inactive)
CN1CCN(Cc2ccc(NC(=O)c3cncc(C#Cc4cnc(N)c5cccnc45)c3)cc2C(F)(F)F)CC1	26.4% (inactive)
